In PubChem BioAssay (NCATS):
“And” between values parts separate entries of the source, which are not always exact repeats. Identical values can stand only once. Results filed as inconclusive are left out. The source made the active and inactive calls. Unless noted, the call rests on the fitted dose curve; in most records, active means well fitted curve in the direction sought with a large enough effect; inconclusive means small, poorly fitted or top-dose-only effect, or another doubt; inactive means no such curve, though single readings can be large; an effect the other way counts as inactive or inconclusive.

How the values were obtained:
[1] = molecular target: Lysosomal acid glucosylceramidase (Homo sapiens) (UniProt P04062); assay: Glucocerebrosidase-p2 (AID 348; in the data active means potency below about 10 µM; further: potency means the concentration at half of the fitted maximal effect); settings: purified GBA, blue fluorogenic substrate, 40 min
Sequence of Lysosomal acid glucosylceramidase (Homo sapiens) (P04062 whole entry, looked up): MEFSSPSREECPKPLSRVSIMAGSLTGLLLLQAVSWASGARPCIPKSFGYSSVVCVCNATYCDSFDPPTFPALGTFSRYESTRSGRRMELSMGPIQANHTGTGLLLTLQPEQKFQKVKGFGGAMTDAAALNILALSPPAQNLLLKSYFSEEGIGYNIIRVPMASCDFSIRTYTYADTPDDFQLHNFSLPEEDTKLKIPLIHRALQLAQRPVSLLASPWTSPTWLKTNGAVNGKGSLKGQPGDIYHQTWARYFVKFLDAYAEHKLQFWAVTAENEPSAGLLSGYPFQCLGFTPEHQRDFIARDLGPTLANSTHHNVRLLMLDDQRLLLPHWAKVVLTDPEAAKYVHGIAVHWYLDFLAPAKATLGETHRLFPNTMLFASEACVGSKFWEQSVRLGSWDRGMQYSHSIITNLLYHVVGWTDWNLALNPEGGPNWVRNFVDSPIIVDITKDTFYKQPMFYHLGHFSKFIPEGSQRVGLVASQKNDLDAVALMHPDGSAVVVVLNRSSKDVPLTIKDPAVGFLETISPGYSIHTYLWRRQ
Method in brief: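 Normal human glucocerebrosidase (0.2 nM) with blue fluorogenic substrate (80 uM final) in citrate/phosphate pH 5.9 with 10mM sodium taurocholate, 0.01% tween-20; 40 min RT, NaOH/glycine stop; fluorescence Ex 365/Em 440; AC50 from a titration from 0.6 nM upwards.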

[2] = AP1 Signaling Pathway (AID 357; active means well fitted curve in either direction with a large enough effect, not every such curve was filed as active;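 further: ME-180 reporter cells stimulated with EGF at its EC50 level; on the % scale 0 is the no-effect control and ±100 the full control effect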)
Method in brief: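 In this screen, ME-180 cells in Opti-MEM with 0.5% dialyzed FBS received EC50 EGF and compound titrations for 5 h. AP-1 reporter beta-lactamase was detected via CCF4 ratio, giving AC50 for positive and negative modulators.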

[3] = molecular target: Cytochrome P450 1A2 (Homo sapiens) (UniProt P05177); assay: p450-cyp1a2 (AID 410; calls by dose curve; further: potency means the concentration at half of the fitted maximal effect;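 on activity change, negative = inhibition: -100% = full effect of reference inhibitor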)
Sequence of Cytochrome P450 1A2 (Homo sapiens) (P05177 whole entry, looked up): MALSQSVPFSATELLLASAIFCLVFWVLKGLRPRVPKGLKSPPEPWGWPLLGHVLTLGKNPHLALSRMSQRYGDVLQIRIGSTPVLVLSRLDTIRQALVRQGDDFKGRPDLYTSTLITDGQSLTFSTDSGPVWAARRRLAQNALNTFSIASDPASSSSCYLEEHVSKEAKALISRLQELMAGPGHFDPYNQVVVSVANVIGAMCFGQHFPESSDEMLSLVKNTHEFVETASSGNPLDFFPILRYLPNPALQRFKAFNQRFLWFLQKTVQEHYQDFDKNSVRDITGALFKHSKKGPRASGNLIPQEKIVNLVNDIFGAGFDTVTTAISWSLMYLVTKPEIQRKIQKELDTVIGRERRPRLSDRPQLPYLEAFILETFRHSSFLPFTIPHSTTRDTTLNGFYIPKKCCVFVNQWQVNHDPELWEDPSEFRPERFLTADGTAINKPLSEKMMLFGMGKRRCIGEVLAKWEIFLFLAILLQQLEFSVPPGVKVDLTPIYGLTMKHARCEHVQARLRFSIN
Method in brief: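 Read-out is luminescence from luciferin produced by CYP1A2 demethylation of Luciferin-ME (100uM, at Km). Detection reagent stopped the 60 min NADPH-dependent reaction; signals were normalized to 57 uM furafylline.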

[4] = Stat Signaling Pathway (AID 446; active means well fitted curve in either direction with a large enough effect, not every such curve was filed as active;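 further: ME-180 cervical cancer cells given 40 pM IL-6 alongside compound; SIE-controlled beta-lactamase reporter measured as 460/530 nm FRET emission ratio; on the % scale 0 is the no-effect control and ±100 the full control effect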)
Method in brief: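 Overnight-plated ME-180 cells bearing a STAT Inducible Element beta-lactamase reporter; 5 h co-exposure to compound and 40 pM IL-6; values normalized to 300 pM IL-6 and 125 nM JAK inhibitor controls.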

[5] = molecular target: Glucocorticoid receptor (Homo sapiens) (UniProt P04150); assay: GR-EFC Redistribution (AID 451; calls by dose curve; further: potency means the concentration at half of the fitted maximal effect); settings: CHO-K1 GR-EFC translocation, beta-gal luminescence, 2 h
Sequence of Glucocorticoid receptor (Homo sapiens) (P04150 whole entry, looked up, the tested form may be a part): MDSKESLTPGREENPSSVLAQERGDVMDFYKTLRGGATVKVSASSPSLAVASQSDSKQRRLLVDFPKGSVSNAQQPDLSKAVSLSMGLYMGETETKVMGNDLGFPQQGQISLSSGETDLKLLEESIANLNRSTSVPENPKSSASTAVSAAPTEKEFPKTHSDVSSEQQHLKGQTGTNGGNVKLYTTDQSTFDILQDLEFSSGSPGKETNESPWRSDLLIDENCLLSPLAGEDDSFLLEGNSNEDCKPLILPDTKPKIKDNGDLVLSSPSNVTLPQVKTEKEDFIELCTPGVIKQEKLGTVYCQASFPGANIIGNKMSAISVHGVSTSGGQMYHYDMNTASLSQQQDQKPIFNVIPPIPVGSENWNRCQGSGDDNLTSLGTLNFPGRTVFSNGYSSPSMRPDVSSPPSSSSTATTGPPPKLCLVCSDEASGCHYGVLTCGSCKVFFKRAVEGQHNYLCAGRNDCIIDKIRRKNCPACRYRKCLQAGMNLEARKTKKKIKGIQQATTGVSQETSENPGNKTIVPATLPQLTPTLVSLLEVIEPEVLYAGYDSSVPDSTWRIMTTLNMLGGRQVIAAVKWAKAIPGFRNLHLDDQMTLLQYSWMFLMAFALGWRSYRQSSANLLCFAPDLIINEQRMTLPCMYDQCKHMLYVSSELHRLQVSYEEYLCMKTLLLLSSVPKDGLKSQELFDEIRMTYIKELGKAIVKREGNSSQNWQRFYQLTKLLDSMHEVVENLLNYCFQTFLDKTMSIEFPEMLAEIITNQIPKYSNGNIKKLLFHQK
Method in brief: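 Translocation of GR-ED fusion to nuclear EA restores b-gal, read by luminescence after 1 h room-temperature detection. Engineered CHO-K1 biosensor cells, 1,000/well, exposed 2 h at 37 C to titrations up to 46 uM final.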

[6] = molecular target: 3',5'-cyclic-AMP phosphodiesterase 4B (Homo sapiens) (UniProt Q07343); assay: qHTS Assay for Inhibitors of PDE-IV (AID 607; active means well fitted activation curve with a large enough effect in the main read-out, with a control signal flat, not every such curve was filed as active; further: % of control where 0% means no effect)
Sequence of 3',5'-cyclic-AMP phosphodiesterase 4B (Homo sapiens) (Q07343 whole entry, looked up): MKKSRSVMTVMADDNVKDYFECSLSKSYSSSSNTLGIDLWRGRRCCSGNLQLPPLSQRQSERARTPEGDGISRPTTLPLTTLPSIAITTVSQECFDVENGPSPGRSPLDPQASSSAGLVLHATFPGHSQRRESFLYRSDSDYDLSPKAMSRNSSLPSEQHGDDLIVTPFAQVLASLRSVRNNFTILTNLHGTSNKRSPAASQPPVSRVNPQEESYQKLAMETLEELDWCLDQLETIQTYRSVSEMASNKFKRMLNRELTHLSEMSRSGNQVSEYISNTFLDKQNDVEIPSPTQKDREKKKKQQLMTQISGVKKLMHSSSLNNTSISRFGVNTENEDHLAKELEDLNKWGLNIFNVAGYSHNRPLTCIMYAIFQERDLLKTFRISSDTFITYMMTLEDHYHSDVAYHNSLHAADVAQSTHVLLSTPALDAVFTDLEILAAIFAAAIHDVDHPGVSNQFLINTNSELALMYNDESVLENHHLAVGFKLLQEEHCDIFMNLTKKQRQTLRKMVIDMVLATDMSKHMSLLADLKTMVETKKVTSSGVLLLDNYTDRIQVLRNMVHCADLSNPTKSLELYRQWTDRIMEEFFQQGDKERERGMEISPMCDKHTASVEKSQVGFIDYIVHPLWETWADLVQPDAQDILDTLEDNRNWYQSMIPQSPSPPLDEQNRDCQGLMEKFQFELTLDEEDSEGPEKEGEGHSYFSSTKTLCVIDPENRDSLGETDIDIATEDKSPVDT
Method in brief: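 Live HEK293 cells with a modified cyclic nucleotide-gated (CNG) channel report intracellular cAMP via membrane-potential dye fluorescence (ex 535/em 590 nm). Endogenous PDE-IV was targeted. Compounds were tested at up to 22.9 uM final; RO 20-1724 100 uM served as control.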

[7] = molecular target: Cytochrome P450 3A4 (Homo sapiens) (UniProt P08684); assay: qHTS Assay for Activators of Cytochrome P450 3A4 (AID 885); further: nearly all actives have a fitted effect of over 65% in size
Sequence of Cytochrome P450 3A4 (Homo sapiens) (P08684 whole entry, looked up): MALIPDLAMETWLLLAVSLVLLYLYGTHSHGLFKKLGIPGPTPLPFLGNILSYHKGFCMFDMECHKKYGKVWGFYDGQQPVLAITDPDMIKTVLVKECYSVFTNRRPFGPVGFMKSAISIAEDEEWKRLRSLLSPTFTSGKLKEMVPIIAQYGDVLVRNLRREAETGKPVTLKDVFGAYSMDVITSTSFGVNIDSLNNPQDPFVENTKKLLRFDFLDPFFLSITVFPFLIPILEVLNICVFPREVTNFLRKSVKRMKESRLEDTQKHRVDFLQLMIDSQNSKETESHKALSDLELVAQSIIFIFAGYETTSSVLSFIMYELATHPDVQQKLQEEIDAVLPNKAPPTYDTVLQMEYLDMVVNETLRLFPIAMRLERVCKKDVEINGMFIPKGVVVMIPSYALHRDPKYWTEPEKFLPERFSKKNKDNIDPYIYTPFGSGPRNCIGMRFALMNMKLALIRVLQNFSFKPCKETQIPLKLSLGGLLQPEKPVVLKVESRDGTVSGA
Method in brief: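 Using 20nM recombinant human CYP3A4 in potassium phosphate (200mM), substrate Luciferin-PPXE at 25uM, luminescent luciferin detection followed a 60-min RT NADPH reaction; data scaled to 57 uM ketoconazole.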

[8] = qHTS Assay for Lipid Storage Modulators (AID 1519; calls by dose curve); settings: Drosophila S3 cells, BODIPY lipid droplet/cell ratio, laser cytometry, cells loaded with oleic acid; for activity change, negative = inhibition: at 57.5 µM (top of the series)
Method in brief: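 Cells seeded at 5,000 per well were treated with compounds over a concentration series and loaded with oleic acid (400 uM, as added). Lipid droplet fluorescence (488 nm excitation, 500-530 nm channel) was read by laser-scanning cytometry and normalized to 20 uM Triacsin C.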

[9] = Counterscreen qHTS for small molecule stabilizers of the endoplasmic reticulum resident proteome: GLuc-NoTag assay (AID 1508627);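 further: SH-SY5Y cells given compound then 100 nM thapsigargin to empty ER calcium; 0% = thapsigargin alone and -100% = DMSO vehicle control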
Method in brief: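 Counterscreen line: SH-SY5Y-GLuc-NoTag cells, treated with compound 19 hr before a 4 hr, 100 nM thapsigargin calcium depletion. Secreted Gaussia luciferase in the medium was measured by luminescence after coelenterazine was added (0.07x final), with cells unlysed.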

[10] = Confirmatory qHTS for small molecule stabilizers of the endoplasmic reticulum resident proteome: Secreted ER Calcium Modulated Protein (SERCaMP) assay (AID 1508628); further: nearly all actives have a fitted effect of over 40% in size; further: potency means the concentration at half of the fitted maximal effect
Method in brief: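 GLuc-SERCaMP-expressing SH-SY5Y cells, pretreated 16 h with compound, are challenged with thapsigargin to empty ER calcium stores; after 4 h, coelenterazine is added directly to the medium and luminescence is imaged.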

[11] = Cell Viability qHTS for small molecule stabilizers of the endoplasmic reticulum resident proteome (AID 1508629); settings: cell viability counter-screen, 100 nM thapsigargin for final 4 h;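 further: human SH-SY5Y neuroblastoma cells carrying the GLuc-SERCaMP reporter; compound exposure about 46 h in total before the viability read; on the % scale 0 is the no-effect control and ±100 the full control effect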
[12] = molecular target: Calcium and integrin-binding protein 1 (Homo sapiens) (UniProt Q99828); assay: Primary qHTS for Identification of Calcium Integrin Binding Protein 1 (CIB1) Competitor (AID 1508620);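 further: GST tagged CIB1 binding a fluorescein labelled alphaIIb integrin peptide tracer; top concentration of the series differs between compounds; on the % scale 0 is the no-effect control and ±100 the full control effect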
Sequence of Calcium and integrin-binding protein 1 (Homo sapiens) (Q99828 whole entry, looked up): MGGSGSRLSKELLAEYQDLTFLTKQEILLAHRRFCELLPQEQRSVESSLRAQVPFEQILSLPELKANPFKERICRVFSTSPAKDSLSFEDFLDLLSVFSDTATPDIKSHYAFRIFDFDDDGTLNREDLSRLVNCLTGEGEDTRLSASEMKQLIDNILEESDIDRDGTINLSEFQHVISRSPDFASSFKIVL
Method in brief: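 CIB1-GST (1 uM final) and compound incubated 15 min at room temperature before adding FITC-alphaIIb peptide tracer (100 nM final). Competition for binding read by fluorescence polarization (ex 480, em 540) after another 15 min at room temperature.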

[13] = Primary qHTS for small molecule stabilizers of the endoplasmic reticulum resident proteome: Secreted ER Calcium Modulated Protein (SERCaMP) assay (AID 1508630); further: on the % scale 0 is the no-effect control and ±100 the full control effect
Method in brief: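 The SH-SY5Y reporter protocol was run at 3 concentrations up to 38.3 uM (primary) or 11 concentrations (follow-up): 16 h compound, 100 nM thapsigargin for 4 h, then extracellular luciferase luminescence.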

[14] = molecular target: Mitogen-activated protein kinase 10 (Mus musculus) (UniProt Q61831); assay: JNK3 AlphaScreen Assay (AID 530; active means well fitted curve in either direction with a large enough effect, not every such curve was filed as active)
Method in brief: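 Kinase buffer: 20 mM Tris-HCl pH 7.6, 10 mM MgCl2, 1 mM DTT, 0.1 mM Na3VO4, 0.01% Tween-20; ATP 10 uM. Substrate biotin-GST-cJun(1-79), enzyme from activated HepG2 lysates. Detection by Ser73 phospho-antibody AlphaScreen.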

[15] = NFAT Signaling Pathway (AID 444; active means well fitted curve in either direction with a large enough effect, not every such curve was filed as active); settings: Jurkat NFAT-bla M1, carbachol, beta-lactamase ratio, 5 h; at 38 µM (top of the series)
Method in brief: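 Read-out: CCF4 FRET ratio (460 nm/530 nm) after 1 h RT dye loading, used for %activity and AC50 from titration series. Cells: Jurkat NFAT-β-lactamase/M1 line, treated with compound plus 1 uM carbachol for 5 h, 37 °C.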

[16] = molecular target: Glucocorticoid receptor (Homo sapiens) (UniProt P04150); assay: GR-GFP Redistribution (AID 450;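 active means compounds whose dose series gives a full or clear partial fitted curve of increased nuclear translocation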; further: potency means the concentration at half of the fitted maximal effect); settings: U2OS GR-GFP nuclear translocation, laser cytometry, 2 h
[17] = molecular target: Guanine nucleotide-binding protein G(i) subunit alpha-1 (Homo sapiens) (UniProt P63096); assay: qHTS Assay for Inhibitors of RGS12 GoLoco Motif Activity (Green Fluorophore) (AID 879);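 further: 0% = labeled peptide with Gαi1 and full inhibition = labeled peptide alone without protein; negative values mean loss of peptide binding seen as reduced polarization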
Method in brief: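 A drop in FITC polarization marked displacement of the FITC-tagged RGS12 GoLoco peptide (10 nM) from Gαi1 (50 nM). Compounds were incubated 10 min at room temperature in Tris pH 7.5 buffer containing 150 mM NaCl, 0.1 mM GDP and 0.05% NP40; unlabeled peptide titration served as control.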

[18] = qHTS Assay for Identification of Small Molecule Antagonists for NFkB Signaling Pathway (AID 895; active means well fitted inhibition curve with a large enough effect in the signal ratio, with a control signal flat, not every such curve was filed as active; the % refers to the signal ratio; further: potency means the concentration at half of the fitted maximal effect)
Method in brief: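 Beta-lactamase reporter read-out (460 and 530 nm emission ratio, 405 nm excitation, 2 hrs substrate loading RT) after 5 hr stimulation with 10 pM TNF alpha in compound-treated NFkB-bla ME-180 cells in low-serum medium.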

[19] = qHTS Assay for Identification of Small Molecule Agonists for Thrombopoietin (TPO) Signaling Pathway (AID 917); further: on the % scale 0 is the no-effect control and ±100 the full control effect
Method in brief: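 Stimulation at the TPO EC50 (26 pM final) was used to detect activators. Ba/F3 mouse cells bearing human TPO receptor and a luciferase reporter under the Glycoprotein IIb promoter were exposed to compounds for 24 hrs at 37 C.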

[20] = molecular target: Muscarinic acetylcholine receptor M1 (Rattus norvegicus) (UniProt P08482); assay: qHTS Assay for Antagonists of Acetylcholine Muscarinic M1 Receptor: Kinetic Measurement of Intracellular Calcium Response (AID 943);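 further: Fluo-4 calcium signal as peak divided by basal fluorescence over 4 min; nearly all actives have a fitted effect of over 75% in size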
Method in brief: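 Quantitative HTS in CHO-M1 (rat receptor) cells: 10 min compound exposure ahead of 100 nM carbachol, Fluo-4 fluorescence followed 4 min, value expressed as peak-to-basal ratio.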

[21] = molecular target: Pyruvate kinase (Leishmania mexicana) (UniProt Q27686); assay: qHTS Validation Assay for Inhibitors of Leishmania Mexicana Pyruvate Kinase (AID 945);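 further: 0% = DMSO only neutral control wells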
Method in brief: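 Pyruvate kinase activity of E451W LmPYK (0.2 nM) was followed as ATP output after 1 h at room temperature with 0.5 mM PEP and 0.1 mM ADP, detected by PKLight luminescence.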

[22] = molecular target: Pyruvate kinase PKM (Homo sapiens) (UniProt P14618); assay: qHTS Assay for Activators of Human Muscle Pyruvate Kinase (AID 954; active means well fitted curve in the direction sought with a large enough effect, not every such curve was filed as active;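 further: 0% = uninhibited enzyme and -100% = no enzyme or full thiadiazolimine inhibition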)
Sequence of Pyruvate kinase PKM (Homo sapiens) (P14618 whole entry, looked up): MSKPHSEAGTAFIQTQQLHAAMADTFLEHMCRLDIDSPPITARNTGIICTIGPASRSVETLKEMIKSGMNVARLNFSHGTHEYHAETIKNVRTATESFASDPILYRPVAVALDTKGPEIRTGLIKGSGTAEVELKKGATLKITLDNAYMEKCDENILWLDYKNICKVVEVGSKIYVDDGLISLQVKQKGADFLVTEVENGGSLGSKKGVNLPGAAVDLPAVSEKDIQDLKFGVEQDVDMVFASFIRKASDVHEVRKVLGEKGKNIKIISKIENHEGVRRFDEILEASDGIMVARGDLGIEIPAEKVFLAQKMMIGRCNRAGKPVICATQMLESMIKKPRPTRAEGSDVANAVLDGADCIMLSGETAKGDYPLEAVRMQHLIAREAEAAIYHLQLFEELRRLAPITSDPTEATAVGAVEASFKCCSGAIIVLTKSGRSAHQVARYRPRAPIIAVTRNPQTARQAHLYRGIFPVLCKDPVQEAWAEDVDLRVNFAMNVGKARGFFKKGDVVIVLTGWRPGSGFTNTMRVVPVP
Method in brief: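 Screening used highly purified human pyruvate kinase M2 under submaximal activity, with PEP at its Km and ADP below Km. After an hour at room temperature, ATP was read by luciferase luminescence.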

[23] = molecular target: Alpha-galactosidase (Coffea arabica) (UniProt Q42656); assay: Counterscreen for Glucocerebrosidase Inhibitors: qHTS Assay for Coffee Bean alpha-Galactosidase at pH 4.5 (AID 957);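 further: plate controls were enzyme alone for no effect and no enzyme for full effect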
Sequence of Alpha-galactosidase (Coffea arabica) (Q42656 whole entry, looked up): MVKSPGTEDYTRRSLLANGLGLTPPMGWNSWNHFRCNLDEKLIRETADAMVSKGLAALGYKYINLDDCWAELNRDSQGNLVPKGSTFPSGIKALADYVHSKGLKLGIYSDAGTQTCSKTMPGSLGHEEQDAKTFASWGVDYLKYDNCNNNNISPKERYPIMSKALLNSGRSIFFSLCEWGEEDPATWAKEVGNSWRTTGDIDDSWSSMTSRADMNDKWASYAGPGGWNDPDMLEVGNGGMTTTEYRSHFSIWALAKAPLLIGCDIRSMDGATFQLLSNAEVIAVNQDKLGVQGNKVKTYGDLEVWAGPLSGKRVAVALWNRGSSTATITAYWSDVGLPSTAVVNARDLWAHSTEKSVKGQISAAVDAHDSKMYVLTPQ
Method in brief: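 Quantitative HTS of compounds (0.7 nM to 77 uM) against coffee bean alpha-galactosidase at pH 4.5, measuring 4-methylumbelliferone fluorescence released from 80 uM substrate.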

[24] = molecular target: Alpha-galactosidase A (Homo sapiens) (UniProt P06280); assay: Counterscreen for Glucocerebrosidase Inhibitors: qHTS Assay for Human alpha-Galactosidase at pH 4.5 (AID 992); further: 0% is about no effect
Sequence of Alpha-galactosidase A (Homo sapiens) (P06280 whole entry, looked up): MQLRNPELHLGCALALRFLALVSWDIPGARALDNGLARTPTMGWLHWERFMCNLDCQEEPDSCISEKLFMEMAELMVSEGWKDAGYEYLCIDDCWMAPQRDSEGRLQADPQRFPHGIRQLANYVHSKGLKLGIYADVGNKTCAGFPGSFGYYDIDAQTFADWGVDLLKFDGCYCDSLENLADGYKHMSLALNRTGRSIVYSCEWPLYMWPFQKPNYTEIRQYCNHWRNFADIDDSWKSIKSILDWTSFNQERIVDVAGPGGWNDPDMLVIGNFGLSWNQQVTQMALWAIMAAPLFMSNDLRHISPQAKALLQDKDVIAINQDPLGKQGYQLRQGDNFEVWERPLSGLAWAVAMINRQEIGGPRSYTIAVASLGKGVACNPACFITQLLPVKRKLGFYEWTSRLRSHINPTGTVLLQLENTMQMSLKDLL
Method in brief: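 Each compound is preincubated briefly with 2 nM enzyme before substrate addition (80 uM); plates then sit 20 min at ambient temperature, are quenched with 1M NaOH/1M glycine, and read fluorometrically.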

[25] = molecular target: alpha-glucosidase (Oryza sativa, rice) (UniProt Q653V4); assay: Counterscreen for Glucocerebrosidase Inhibitors: qHTS Assay for Rice alpha-Glucosidase at pH 5.0 (AID 997);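 further: 0% = full activity with enzyme and -100% = basal without enzyme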
Method in brief: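 Endpoint fluorogenic assay at pH 5.0: compounds (0.7 nM to 77 uM) titrated against 4 nM rice enzyme and 400 uM 4-MU-alpha-glucoside for 20 min at room temperature; NaOH/glycine stop, read ex 365/em 440 nm, Hill-fitted AC50.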

[26] = molecular target: DNA dC->dU-editing enzyme APOBEC-3G (Homo sapiens) (UniProt Q9HC16); assay: qHTS for inhibitors of Vif-A3G interactions: Validation (AID 588379); further: 0% is about no effect
Sequence of DNA dC->dU-editing enzyme APOBEC-3G (Homo sapiens) (Q9HC16 whole entry, looked up): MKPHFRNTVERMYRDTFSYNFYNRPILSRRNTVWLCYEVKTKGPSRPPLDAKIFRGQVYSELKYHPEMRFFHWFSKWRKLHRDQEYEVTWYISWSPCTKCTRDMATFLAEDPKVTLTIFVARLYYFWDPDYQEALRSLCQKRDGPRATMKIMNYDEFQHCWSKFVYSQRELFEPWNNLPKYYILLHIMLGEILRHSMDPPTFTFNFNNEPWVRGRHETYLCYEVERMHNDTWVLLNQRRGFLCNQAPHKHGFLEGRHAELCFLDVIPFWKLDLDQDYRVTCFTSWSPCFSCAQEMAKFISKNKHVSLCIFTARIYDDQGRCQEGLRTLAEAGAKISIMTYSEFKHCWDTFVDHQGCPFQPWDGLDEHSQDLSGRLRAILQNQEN
Method in brief: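 Yellow fluorescence (Ex 488, Em 500-530) of Vif-coexpressing HeLa A3G-eYFP cells, scanned by Acumen cytometer, reports blocked A3G degradation. Cells plated at 700/well overnight at 37 deg C before compound addition, then a further overnight compound incubation at 37 deg C.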

[27] = measured here: cell count channel max response
[28] = measured here: lipid channel max response

c1cnc(N2CCC3(CCNCC3)CC2)nc1
inactive: Potency [1] > 11.4 µM | outcome [2] | Potency [3] | outcome [4] | Potency [5] > 46 µM | Potency [6] | Potency [7] | activity change, negative = inhibition [8] 5.39% | outcome [9] | Potency [10] | max response [11] 1.49%
23.4%: max response [8, 28]
13.8%: max response [8, 27]

S=P(c1ccccc1)(c1ccccc1)c1c[n+](Cc2ccccc2)c2ccccn12
inactive: outcome [12]

C[C@@H]1C[C@@H](O)[C@@]2(O)[C@]13CC(=O)OC[C@]2(C)[C@@](C)(O)C(=O)C3
inactive: outcome [13]

c1ccc(N2CC[C@@]3(CCCNC3)C2)cc1
5.01%: max response [8, 27]
10.7%: max response [8, 28]
active: Potency [3] 39.8 µM | Potency [10] 44.7 µM
inactive: Potency [1] > 11.4 µM | outcome [2] | outcome [4] | Potency [5] > 46 µM | outcome [14] | Potency [6] | activity change, negative = inhibition [8] 5.37% | outcome [9] | max response [11] 3.77%

CCCc1ccc(NC(=O)c2ccc3c(c2)NC(=O)CS3)cc1
inactive: outcome [12]

N#C/C(=C\c1ccc(O)c(O)c1)C(N)=S
inactive: activity change, negative = inhibition [15] -11.5% | Potency [16] > 46 µM | Potency [5] > 46 µM | outcome [14] | outcome [17] | Potency [7] | outcome [19] | Potency [20] | Potency [21] | outcome [22] | outcome [23] | outcome [24] | outcome [25] | outcome [26]
active: Potency [3] 12.6 µM and 6.31 µM | Potency [18] 5.62 µM | Potency [10] 10 µM
